# Potency and affinity values are given separately. The source made the active and inactive calls. Entries that show only a call come without a potency. How the calls were made is not given here.
# Assay: cytotoxicity in HeLa cells, dose response, cytotoxicity control, cell-based, 24 h, dry powder (AID 651774)
# Details: HeLa viability, CellTiter-Glo ATP luminescence; series mostly up to 35 µM
row,Compound,outcome
1,O=C(NCc1ccc(-c2ccccc2)cc1)C1CCCC1,inactive
2,CN1CCN(C(=O)Cc2ccc(-c3ccccc3)cc2)CC1,inactive
3,FC(F)(F)c1ccc(CNc2nn[nH]n2)cc1,inactive
4,O=C(Cc1ccncc1)NC1CCCC1,inactive
5,CN1CCC(NC(=O)Cc2ccc(-c3ccccc3)cc2)CC1,inactive
6,O=C(Cc1ccc(C(F)(F)F)cc1)NC1CCCC1,inactive
7,O=C(Cc1ccccc1C(F)(F)F)NC1CCCC1,inactive
8,O=C(Cc1ccccc1Cl)NC1CCCC1,inactive
9,O=C(Cc1ccccc1-c1ccccc1)NC1CCCC1,inactive
10,O=C(Cc1ccc2ccccc2c1)NC1CCCC1,inactive
11,CC(C)n1nnc(NCc2ccc(N3CCCC3)cc2)n1,inactive
12,O=C(NC1CCCC1)Oc1ccc(-c2ccccc2)cc1,inactive
13,O=C(Cc1ccc(-c2ccccc2)cc1)NC1CCC1,inactive
14,O=C(Cc1ccc(F)cc1)NC1CCCC1,inactive
15,O=C(Cc1cccc(F)c1)NC1CCCC1,inactive
16,CCn1nnc(NCc2ccc(C(C)C)cc2)n1,inactive
17,O=C(Cc1ccc(-c2ccccc2)cc1)N1CC(F)(F)C1,inactive
18,CN(C(=O)Cc1ccc(-c2ccccc2)cc1)C1CCCC1,inactive
19,CC(C(=O)NC1CCCC1)c1ccc(-c2ccccc2)cc1 (centres undefined),inactive
20,O=C(O)Cc1ccc(-c2ccccc2)cc1,inactive
21,O=C(Nc1nnc(-c2ccc3c(c2)OCCO3)o1)C1CCCCC1,inactive
22,CS(=O)(=O)c1ccc(CC(=O)NC2CCCC2)cc1,inactive
23,O=C(Cc1ccc(-c2ccccc2)cc1)NC1CCOCC1,inactive
24,O=C(Cc1ccccc1I)NC1CCCC1,inactive
25,Cc1cccc(CC(=O)NC2CCCC2)c1,inactive
26,COc1ccccc1CC(=O)NC1CCCC1,inactive
27,O=C(Cc1ccccc1)NC1CCCC1,inactive
28,O=C(Cc1ccc(-c2ccccc2)cc1)N1CCC(F)(F)CC1,inactive
29,CS(=O)(=O)c1cccc(CC(=O)NC2CCCC2)c1,inactive

# From PubChem BioAssay AID651774 (Broad Institute, 2012)
